Screens (PubChem BioAssay)
aSyn yeast inh: alpha-synuclein toxicity inhibition in yeast; Yeast expressing alpha-synuclein, growth rescue, BacTiter-Glo, 24 h; Potency, µM (series often up to 46.1 µM), inactives show top-dose growth rescue (activation), usual class: activators; actives 0.14% (n = 370,000); further: % of control where 0% means no effect; nearly all actives have a fitted effect of over 65% in size
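Rescue of yeast growth: cells expressing toxic alpha-synuclein, induced in galactose at OD600 0.02, incubated with compound 24 h at 30 C. ATP luminescence quantified growth; inhibitors of toxicity appear as activators.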
FUS yeast rescue: FUS proteinopathy suppression in yeast; S. cerevisiae FUS-expressing, growth rescue, OD600, 24 h; Potency, µM (series often up to 76.6 µM), actives largely listed as activators; actives 0.24% (n = 390,000); AID 1347120;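 further: plate controls were DMSO vehicle for no effect and reference control for full effect; nearly all actives have a fitted effect of over 55% in size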
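Cultures pregrown in 2.5% raffinose medium are shifted to minimal medium containing 2% galactose to express toxic FUS. Compounds are tested at several concentrations. After 24hr at 30C, growth is quantified at 600 nm absorbance.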
TDP-43 yeast inh: rescues yeast growth from TDP-43 toxicity. TDP-43 expressing yeast growth rescue, BacTiter-Glo, 24 h. actives 1.8% (n = 410,000). Potency, µM (doses to about 46.1 µM), for the others: at the top dose growth rescue (activation), usual class: activators; further: % of control where 0% means no effect; nearly all actives have a fitted effect of over 50% in size
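Yeast expressing TDP-43 (pregrown in raffinose, seeded at OD600=0.02 in galactose medium) exposed to compounds 24 hr at 30 deg C. Growth read by BacTiter-Glo luminescence; rescue of toxicity appears as increased signal.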
Abeta yeast res: A-beta toxicity reversal in yeast. actives 0.063% (n = 410,000). yeast expressing A-beta42, growth rescue, OD600, 48 h; response scale: 0% DMSO, 100% iron-clioquinol control. Potency, µM (top dose mostly 46.1 µM), most hits filed as activators; further: nearly all actives have a fitted effect of over 55% in size
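Yeast A-beta toxicity model in growth medium with pinned compounds, 48 h at 30 C; growth read as absorbance at 600 nm. Normalized to FeCl3/clioquinol equimolar mix (positive) and DMSO (negative).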
* hit, by the source's call; i = inactive; u = inconclusive; x = no result given; [ ] = another dose, or the depositor's remark. This is a sample that favours compounds with a hit; in the whole collection about 2.1% have one here. The call rests on the fitted dose curve; in most records, active means well fitted curve in the direction sought with a large enough effect; inconclusive means small, poorly fitted or top-dose-only effect, or another doubt; inactive means no such curve, though single readings can be large; an effect the other way counts as inactive or inconclusive. Potency means the concentration at half of the fitted maximal effect.

SMILES	aSyn yeast inh	FUS yeast rescue	TDP-43 yeast inh	Abeta yeast res
COc1cc(NC(=O)c2ccc3c(c2)OCCO3)ccc1NC(=O)c1cccs1	-13%	i	13µM*	i
NC(=O)c1cccc(-c2ccnc3c2CC(C(=O)Nc2cccc(C(F)(F)F)c2)O3)c1 (stereo unspecified)	-3%	i	5%	i
Fc1ccc(-c2nc3ccc(Cl)cn3c2Cc2ccccc2)cc1	23%	i	35µM*	i
O=C(CCS(=O)(=O)c1nc(-c2cccs2)cc(C(F)(F)F)n1)Nc1cc(Br)ccc1O	u	i	18µM*	i
O=C(Nc1ccc(OCc2ccccc2Cl)cc1)c1cccnc1	-2%	i	16µM*	i
O=S(=O)(Nc1ccc(F)cc1Cl)c1ccc(-c2cnc(C3CC3)o2)cc1	u	i	35µM*	u
CCc1nc(N2CCN(C(=O)c3ccccc3)CC2)c(C#N)c2c1COC(C)(C)C2	8%	i	20µM*	i
Cc1cccc(NC(=O)Cn2cnc3ccc(S(=O)(=O)N4CCC(C)CC4)cc3c2=O)n1	-8%	35µM*	-8%	i
O=C1CCC[C@H]2C[C@H](NCc3cccnc3)CC[C@]23CCCN13	x	i	x	x
O=C(Cc1ccccc1)Nc1cc(C(=O)c2ccccc2)ccc1N1CCOCC1	x	i	13µM*	i
O=C(COc1ccccc1)N1CCN(c2ncnc3c2cnn3-c2ccccc2)CC1	9%	i	14µM*	i
COc1cnc(-c2ccccn2)nc1Sc1ccc(Cl)cc1	-6%	i	14µM*	u
COc1ccccc1Nc1nc(N)nc(CSC(=S)N2CC(C)CC(C)C2)n1 (stereo unspecified)	0%	i	25µM*	i
COCCCn1cc(CN2CC=CS2(=O)=O)nn1	x	i	x	x
Cc1ccc2c(C(=O)CNc3nc(C)c(C)s3)c(C)[nH]c2c1	-2%	x	x	x
C/C(C=NNC(=O)CSc1nc2ccccc2n1Cc1ccccc1Cl)=C\c1ccccc1	x	i	x	x
O=[N+]([O-])c1ccc2nc(CNc3nc(N4CCOCC4)nc4c3ncn4-c3ccsc3)[nH]c2c1	x	i	x	x
Cc1ccc(NC(=O)Cc2cccs2)cc1Cl	2%	i	20µM*	i
CNC(=S)N1CCC(Cc2ccccc2)CC1	2%	i	4%	u
COc1ccc(-c2cnc(C)o2)cc1S(=O)(=O)Nc1ccc(OC(F)(F)F)cc1	x	i	22µM*	i
CCOC(=O)N1CCN(c2nc(-c3ccc(F)cc3)cs2)CC1	-17%	i	20µM*	i
COc1cc2nc(N(C)C)nc(NC3CCN(C)CC3)c2cc1OC	-2%	x	x	x
CCOC(=O)c1cc(-c2ccc(OC)cc2)n(CCC(=O)NCCc2ccccc2)c1C	x	u	32µM*	i
CCCCCCCn1c(NC(=O)CC)nc2ccccc21	u	i	u	22µM*
CCCCNC(=O)c1onc(CSc2ccccn2)c1C(=O)NCCCC	12%	i	14µM*	i
SMILES	aSyn yeast inh	FUS yeast rescue	TDP-43 yeast inh	Abeta yeast res
O=C(/C=C/c1ccc(Br)cc1)NC(=S)NNC(=O)c1ccco1	22µM*	i	5.6µM*	i
COc1ccc(Cl)cc1NC(=O)NCCN1CCCCC1	0%	i	x	i
COc1ccc2c(c1)-c1nc(NC(=O)c3ccco3)sc1CC2	-15%	x	u	i
Cc1ccccc1NC(=O)c1nc(SCc2ccccc2F)ncc1Cl	3%	x	x	x
O=C(c1ccc(COc2ccccc2Cl)o1)N1CCN(c2ccccc2)CC1	23%	i	35µM*	i
Cc1nn(CC(=O)c2ccc(Cl)s2)c(C)c1[N+](=O)[O-]	19%	18µM*	29%	i
CCCC1CCC2(CCCN2CCOC(=O)Nc2cccc(Cl)c2)CC1 (stereo unspecified)	x	i	x	x
COc1ccccc1CN(Cc1cc2cc(C)ccc2[nH]c1=O)Cc1nnnn1Cc1ccco1	14%	16µM*	-2%	i
CCN1C(=NCc2cccc(Cl)c2)N[C@@H](c2cccc(C(F)(F)F)c2)C(C(=O)OC)=C1C	0%	x	x	x
O=C(Cc1ccccc1Cl)NO	3%	x	x	x
CC1(Cc2ccc(F)cc2)C(=O)Nc2c(Cl)ccc(Cl)c21 (stereo unspecified)	11µM*	i	26%	i
Cc1c(CCNC=O)cc(C)c2c3c(oc12)CCCC3	17%	x	16µM*	i
O=S(=O)(NCc1csc(-c2cccnc2)n1)c1ccc2c(c1)OCCO2	4%	i	13%	i
Cc1cc(C)n(-c2cc(C(C)(C)C)nc3c(-c4ccc(Cl)cc4)cnn23)n1	-7%	i	-23%	i
CCN(C(=O)COC(=O)c1ccco1)c1cccc2ccccc12	u	i	u	i
CN(C)c1ccc(/C=C/c2ccc3cc(F)ccc3n2)cc1	-17%	x	x	x
O=C1/C(=C/c2ccncc2)SC(=S)N1C1CCS(=O)(=O)C1 (stereo unspecified)	0%	i	13µM*	i
Cc1cccc(NC(=O)Cn2nnc(-c3ccccc3F)n2)c1C	x	i	x	x
CCCN(CC(=O)Nc1cccc(Br)c1)CC(=O)Nc1ccc(F)c(F)c1F	u	i	14µM*	i
CC1CC(C)CN(CCCNS(=O)(=O)c2cc3c(cc2Br)CCN3C(=O)C2CC2)C1 (stereo unspecified)	x	i	x	x
CCc1nnc(NC(=O)c2nc(S(=O)(=O)Cc3ccccc3)ncc2Cl)s1	7%	i	20%	i
O=[N+]([O-])c1ccc(O/N=[N+](\[O-])N2CCCCC2)c([N+](=O)[O-])c1	-81%	x	x	x
COCc1cc(C)nc2sc(C(=O)OC)c(N)c12	1%	i	13µM*	i
Clc1ccc(-n2nnnc2-c2cnc3ccccc3c2-c2ccccc2)cc1	u	i	u	i
Cc1ccc(SCCC(=O)Nc2ccccc2Br)cc1	4%	i	23%	i
SMILES	aSyn yeast inh	FUS yeast rescue	TDP-43 yeast inh	Abeta yeast res
CCC(c1nnnn1-c1ccc2c(c1)OCCO2)N1CCN(c2ccc(F)cc2)CC1 (stereo unspecified)	10%	i	0%	i
Cn1nc(C(=O)Nc2cccc(C(=O)NC3CC3)c2)c2ccccc2c1=O	6%	i	8%	i
Cc1cc(NCc2ccccn2)n2ncc(-c3ccc(Cl)cc3)c2n1	5%	i	13%[1.82 µM]	i
O=[N+]([O-])c1ccccc1/C=C1\C=Cc2ccccc21	-29%	x	x	x
O=C(CSc1nnc(CNc2ccc(Cl)cc2)o1)Nc1nc2c(s1)CCCC2	-5%	35µM*	19%	i
Oc1sc(C=Nc2ccc(F)cc2)c2ccccc12	0%	i	0.63µM*	i
COc1cc2nc(SCc3ccc(Cl)cc3Cl)n(Cc3cccs3)c(=N)c2cc1OC	0%	i	25µM*	i
